# Hits are enriched below; roughly 2.9% of the tested compounds scored in any of these assays.
# ClpP mod = qHTS Assay for Activators of ClpP. purified B. subtilis ClpP, FRET peptide cleavage, 20 min. Potency, µM (series often up to 57.5 µM), without a hit: at the top dose activity change, negative = active. hit rate 1.9% among 340,000. AID 651965, 2013; active = well fitted falling curve with a large enough effect; inconclusive = small, poorly fitted or top-dose-only effect; inactive = no such curve, though single readings can be large or run the other way; also: potency is read from the fitted curve at half-maximal effect; the source files actives as falling curves though it sought activators and does not explain the sign; nearly all actives have a fitted effect of over 65% in size
# Target sequence (P80244 whole entry, looked up): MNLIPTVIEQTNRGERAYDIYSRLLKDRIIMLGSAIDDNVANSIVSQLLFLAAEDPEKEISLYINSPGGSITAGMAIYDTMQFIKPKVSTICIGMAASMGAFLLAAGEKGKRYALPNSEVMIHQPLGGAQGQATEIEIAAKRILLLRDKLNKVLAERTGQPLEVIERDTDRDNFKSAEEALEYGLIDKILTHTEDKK
#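 Purified B. subtilis ClpP, 10 microg/mL final in Tris/HCl pH8 with KCl, BSA, glycerol and Tween-20, cleaved an Abz/nitrotyrosine-quenched decapeptide. Fluorescence (ex 320, em 430) was read at 0 and 20 min at room temperature. Delta was normalized to 5.8 microM ADEP and DMSO/no-enzyme controls.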
# GLP-1R inv ag = qHTS of GLP-1 Receptor Inverse Agonists (Inhibition Mode); Glucagon-like peptide 1 receptor (Homo sapiens), P43220; HEK293 GLP-1R CRE-luciferase, luminescence, 24 h; GLP-1R form is constitutively active; Potency, µM (highest dose often 38.3 µM), without a hit: at the top dose activity change, negative = inhibition, usual class: inhibitors; hit rate 1.6% among 410,000; AID 624417, 2012; also: potency is read from the fitted curve at half-maximal effect; % is scaled to controls: 0 for no effect and ±100 for the full control effect; nearly all actives have a fitted effect of over 55% in size
# Target sequence (P43220 whole entry, looked up): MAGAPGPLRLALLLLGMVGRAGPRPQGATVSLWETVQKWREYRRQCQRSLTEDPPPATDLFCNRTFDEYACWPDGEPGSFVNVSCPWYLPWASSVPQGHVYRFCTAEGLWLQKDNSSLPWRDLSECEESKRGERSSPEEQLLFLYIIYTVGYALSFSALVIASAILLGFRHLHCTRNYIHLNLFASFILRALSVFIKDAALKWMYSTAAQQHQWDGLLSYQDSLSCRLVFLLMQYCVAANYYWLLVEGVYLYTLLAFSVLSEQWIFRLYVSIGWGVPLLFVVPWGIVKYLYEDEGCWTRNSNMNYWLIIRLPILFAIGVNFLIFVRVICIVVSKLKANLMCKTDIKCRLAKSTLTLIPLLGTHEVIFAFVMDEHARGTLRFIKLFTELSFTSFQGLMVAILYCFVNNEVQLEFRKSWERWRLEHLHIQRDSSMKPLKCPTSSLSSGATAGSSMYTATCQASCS
#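 Constitutively active GLP-1R drives a cAMP-responsive luciferase in stably transfected HEK293 cells; test compounds are added after overnight (12 h) attachment and left 24 hr, and signal loss in luminescence marks inhibition.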
# p53 reactivation = qHTS assay for re-activators of p53 using a Luc reporter; Potency, µM (titrated, usually from 92.2 µM), without a hit: top-dose activity change, positive = activation, actives largely listed as activators; hit rate 0.063% among 320,000; H1299 p53-A138V BP100-luciferase reporter, luminescence, 24 h; also: potency is read from the fitted curve at half-maximal effect; % of control where 0% means no effect; nearly all actives have a fitted effect of over 45% in size
#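 H1299 (p53-null), stable ts p53-A138V + BP100-Luc; 1000 cells/well, Opti-MEM/10% FBS; cpd 4 pt, 1:5; 24 h, 37 deg C, 5% CO2; detection reagent 10 min RT; luminescence.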
# HEK293 tox = qHTS of GLP-1 Receptor Inverse Agonists: Cytotox Screen. HEK293 cAMP-luciferase reporter cells, luminescence, 24 h. Potency, µM (highest dose often 38.3 µM), for inactives: at the highest dose activity change, negative = inhibition, actives largely listed as inhibitors. hit rate 0.13% among 410,000. AID 624418, 2012;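 also: loss of luciferase light is scored as toxicity; potency is read from the fitted curve at half-maximal effect; % is scaled to controls: 0 for no effect and ±100 for the full control effect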
#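 Compound-treated cells are incubated 24 hr at 37 deg C under 5% CO2 after a 12 hour attachment period, then luciferase detection reagent is added and luminescence is measured following 12 min at room temperature; lowered signal indicates toxicity.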
# LDHA block = qHTS assay for inhibitors of human lactate dehydrogenase. L-lactate dehydrogenase A chain (Homo sapiens), P00338. purified LDHA, NADH/diaphorase-resazurin fluorescence; stronger effect = lower value. activity change, % (values are at about 110 or 230 µM). hit rate 0.15% among 480,000. AID 1347041, 2019; in the data active = activity change below about -30%; inconclusive = mostly about -25% to -30%;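 also: plate controls were DMSO wells for no effect and wells without enzyme for full effect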
#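 Human LDH5 (2 nM) was incubated with 0.06 mM NADH and 0.2 mM pyruvate for 5 min at room temperature in Tris pH 7.4. Remaining NADH was coupled through diaphorase/resazurin, and resorufin fluorescence was read at 0 and 20 min.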
# GLP1R ag = qHTS of GLP-1 Receptor Agonists. Glucagon-like peptide 1 receptor (Homo sapiens), P43220. HEK293 GLP-1R CRE-luciferase, luminescence, 4-6 h; cells express a hypersensitive GLP-1R form. Potency, µM (top dose mostly 45.6 µM), for inactives: top-dose activation, hits mostly activators. hit rate 0.007% among 380,000; also: potency is read from the fitted curve at half-maximal effect; % of control where 0% means no effect
# * hit, by the source's call; i = inactive; ? = inconclusive; . = no result given; [ ] = dose if it differs, or a comment. Unless noted, calls follow the shape of the dose curve; as a rule, active = well fitted curve in the direction sought with a large enough effect; inconclusive = small, poorly fitted or top-dose-only effect, or another doubt; inactive = no such curve, though single readings can be large; an effect the other way counts as inactive or inconclusive.
SMILES,ClpP mod,GLP-1R inv ag,p53 reactivation,HEK293 tox,LDHA block,GLP1R ag
COc1ccc(CCNC(=O)N2c3ccccc3Sc3ccccc32)cc1,-1%,7.9µM*,.,-18%,-5,7%
OCCOc1ccccc1,1%,-10%,1%,-19%,2,-5%
Cc1cccc(NC(=O)Oc2ccc(Cl)c3cccnc23)c1,1%,10µM*,.,?,7,14%
Cc1cccc(Nc2nc(NCc3ccco3)c3ccccc3n2)c1,20µM*,2.2µM*,-9%,?,-4,-12%
CNC(=O)COC(=O)c1ccc(-c2nc3ccccc3s2)s1,6.3µM*,1%,6%,1%,-8,1%
COc1cccc(-n2c(C)nc3ccccc3c2=O)c1,-4%,13%,-6%,29%,1,6%
CCOC(=O)c1cccc(NC(=O)NCc2ccc3c(c2)CCN3C(=O)c2ccccc2)c1,-2%,?,.,-14%,-1,.
CS(=O)(=O)c1sc(C#N)c2c1C(=O)CC(c1ccccc1)C2 (stereo not drawn),-4%,?,-13%,11µM*,9,-10%
CCOC(=O)C1(c2ccccc2)CCN(CCC(=O)Nc2cccc(Br)c2)CC1,.,3.2µM*,-2%,?,-3,12%
Oc1ccc(Cl)cc1Sc1cc(Cl)ccc1O,.,10µM*,.,-11%,-2,4%
N#CC1=C(N)NC(SCC(=O)Nc2ccc(Br)cc2)=C(C#N)C12CCCCC2,1%,7.9µM*,1%,?,-1,-1%
c1ccc2c(c1)Sc1ccccc1N2C[C@H]1CN2CCC1CC2,.,.,.,.,.,-2%
CCOc1cc(CNC(C)(C)CO)cc(Br)c1OCc1ccc(Cl)cc1Cl,1%,5µM*,-8%,?,-3,-16%
Cc1ccc(S(=O)(=O)N(C)CCCC(=O)N2CCN(c3ccccn3)CC2)cc1,32µM*,0%,-3%,4%,-7,?
CCOC(=O)C1(c2ccccc2)CCN(CCC(=O)Nc2ccc(C(=O)OC)cc2)CC1,0%,?,-3%,-11%,-2,9%
CCCCN1CC(O)=C(c2nc3ccccc3s2)C1=N,-9%,43%,?,-7%,0,2%
O=S(=O)(NC1CN2CCC1CC2)c1ccc(Cl)cc1 (stereo not drawn),.,-5%,0%,?,-10,9%
O=C(Nc1ccc(OC(F)(F)F)cc1)C1CCN(S(=O)(=O)c2cccs2)CC1,-2%,5µM*,.,-26%,-3,.
O=C1c2cccc3c(O)ccc(c23)C(=O)N1c1ccc(Cl)cc1,.,?,.,373%,33,-6%
CCN(c1ccccc1)S(=O)(=O)c1cccc(C(=O)NCc2cccnc2)c1,-2%,?,-2%,-26%,-2,4%
CC(C)CCNC(=O)c1c(N)n(Cc2ccc3c(c2)OCO3)c2nc3ccccc3nc12,28µM*,0%,7%,63%,10,-4%
CCC1=Nc2cc(C(=O)N3CCC4(CC3)OCCO4)ccc2Sc2ccc(C)cc21,-2%,?,2%,-7%,-3,4%
O=S(=O)(c1cc(Cl)cc(Cl)c1)N1Cc2cc(-c3cccc(F)c3)ccc2-n2nncc2C1,-2%,12%,.,2%,-3,-3%
O=C(Nc1ccc(Cl)c(C(F)(F)F)c1)NC1CC2CCCC(C1)N2Cc1ccccc1 (stereo not drawn),.,2.5µM*,-8%,?,1,-6%
O=C(Nc1ccc(Cl)c(Cl)c1)c1cccc(S(=O)(=O)NCc2cccnc2)c1,-1%,11µM*,-1%,?,-8,3%
SMILES,ClpP mod,GLP-1R inv ag,p53 reactivation,HEK293 tox,LDHA block,GLP1R ag
CCCCn1c(O)c(C(CC)=Nc2ccc(C(=O)O)cc2)c(=O)[nH]c1=O,2.5µM*,1%,8%,-3%,2,3%
CCOc1ccc(NCc2cccn2-c2nnc(N3CCC(C(=O)NCc4ccc(C)cc4)CC3)s2)cc1,-3%,?,.,-1%,-5,.
O=C(COc1ccccc1)N1CCN(C2CC3CCC2C3)CC1 (stereo not drawn),-1%,-20%,5%,-17%,1,0%
CN(C)c1nc(OCCNC(=O)COc2ccc(Cl)cc2Cl)nc(N2CCCCC2)n1,1%,3%,-7%,-12%,-2,-6%
O=c1c2ccccc2nc(-c2ccccc2)n1-c1ccccc1,1%,5µM*,-2%,2%,0,14%
CCOC(=O)c1cccc(NC(=O)c2cnc(N3CCCCC3)c3ccccc23)c1,28µM*,?,.,1%,-3,.
Cc1nc2ccccc2c(=O)n1-c1cccc(C(F)(F)F)c1,28µM*,2%,.,14%,-4,6%
COCCOC(=O)c1c(N)n(Cc2ccco2)c2nc3ccccc3nc12,8%,20%,-1%,432%,11,2%
COCCCNC(=O)c1c(N)n(Cc2ccco2)c2nc3ccccc3nc12,4%,?,-2%,i,8,25%
CC1=CC(=O)OC2CC3OC4C[C@@H](C)C5OC6CC7O[C@]8(C)C/C=C\C9OC%10CC%11OC(CC(C)C%12OCCO%12)CC(O)[C@]%11(C)OC%10CC9OC8C[C@]7(C)O[C@]6(C)CCC5OC4C[C@]3(C)OC12 (stereo partly drawn),0%,-11%,5%,-5%,6,-3%
COc1ccc(-c2nc(NC(=O)Cn3c(=O)oc4ccccc43)sc2C)cc1,-1%,-17%,-24%,0%,-12,2%
C[C@@H]([C@@H](O)c1ccccc1)N(C)C(=O)Cc1ccccc1,2%,-9%,.,5%,-9,10%
O=C(COc1ccc(Cl)cc1)N(c1ccc(Cl)cc1)C1CN2CCC1CC2 (stereo not drawn),0%,8.9µM*,4%,?,-5,3%
O=C(NCc1cccnc1)/C(=C\c1ccc(-c2ccc(Br)cc2)o1)S(=O)(=O)c1ccccc1,-8%,1.8µM*,-39%,?,-8,-39%
